Several values for one entry are separate records, joined by “and”; a condition that tells them apart may be missing. Equal entries are not always repeated. The panel holds about 83,000 compounds, 20% with a hit somewhere; the sample as a whole holds those more often.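 How to read the values: 0–100, growth inhibition (40 = 60% inhibited); 0, no net growth; -100 to 0, cell death (-40 = 40% of starting cells died; -100 = all dead).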 Values without a mark were called inactive. Activity calls are given as the source filed them. Rule for the calls: active = growth percent below 10; inactive = the rest.
Each molecule was assayed on MDA-MB-468 breast (assay: NCI-60 one-dose screen, 48 h (100 = growth as untreated, 0 = no growth, -100 = all killed)). Settings: 10 µM unless noted.
`COc1ccc(/C=C2\C(=O)N=C3N2NC(c2cc(Br)ccc2O)C=C(C)N3c2ccccc2)cc1` (stereo unspecified) gave a growth of 90.7%. `Cc1ccc(NC(=O)c2sc3nc4c(cc3c2N)C(=O)CCC4)cc1Cl` showed a growth of 105%. `O=C(Nc1ccc(Cl)c(Cl)c1)OCn1ncc2ccc([N+](=O)[O-])cc21` was tested, and the growth was 87%. For `c1ccc2c(NCCCn3ccnc3)c3oc4ccccc4c3nc2c1`, the growth was -8.65% (active). `Cc1ccsc1/C=C/C1=NCCCN1C` showed a growth of 92.4%. `C=C1C(=O)O[C@H]2[C@H]1CC/C(C(=O)NCCCCCNC(=O)/C1=C/CC[C@@]3(C)O[C@H]3[C@H]3OC(=O)C(=C)[C@@H]3CC1)=C\CC[C@@]1(C)O[C@@H]21` gave a growth of 94.9%. With `CN1CCN(C(=O)[C@@]2(C)CC[C@]3(C)CC[C@]4(C)C(=CC[C@@H]5[C@@]6(C)C/C(=C/c7ccncc7)C(=O)C(C)(C)[C@@H]6CC[C@]54C)[C@@H]3C2)CC1` the growth was 37.5%. `O=C(NNc1nc2cc(F)cc(F)c2n2cccc12)c1ccncn1` was tested, and the growth was -7.49% (active). `C[C@H]1[C@H](C)CC[C@]2(C(=O)NCC#CCN3CCN(C)CC3)CC[C@]3(C)C(=CC[C@@H]4[C@@]5(C)Cc6c([nH]c7ccccc67)C(C)(C)[C@@H]5CC[C@]43C)[C@H]12` gave a growth of 90.1%. `Nc1nc(N)c2c(n1)NC(c1cccc(Nc3ccnc4cc(C(F)(F)F)ccc34)c1)CC(c1ccccc1)=N2` (stereo unspecified) was tested, and the growth was 18.5%. For `CN(C)c1ccc(/C=N/N=C(\C#N)[S][Sn]([Cl])([c]2ccccc2)[c]2ccccc2)cc1`, the growth was -76.8% (active). Work on `C=CC[N+](C)(C)C` yielded a growth of 97.4%. In the case of `COc1cc(/C=C\c2cc(OC)c(OC)c(OC)c2)cc(NC(=O)/C=C/c2cc(OC)c(OC)c(OC)c2)c1OC`, the growth is reported as 36%. In the case of `CC(=O)Nc1ccc(S(N)(=O)=O)cc1`, the growth is reported as 100% and 97.2%. `O=c1oc2ccc(Cl)cc2c(=O)n1-c1ccc(I)cc1F` was tested, and the growth was 1.73% (active). In the case of `N#Cc1ncc(-c2cc(F)c(F)c(F)c2)c(NC2CCCCCC2)n1`, the growth is reported as 87.6%. In the case of `Cc1ccc(C2CC(c3cccs3)=NN2c2ccc(S(N)(=O)=O)cc2)s1` (stereo unspecified), the growth is reported as 16.3%. `COc1ccc(-c2c(C)noc2-c2ccc(O)cc2O)cc1` was tested, and the growth was 77.8%. With `CC(C)=CCc1cc2c(cc1O)C1=C(C(=O)C3=C(NCCS3(=O)=O)C1=O)C(C=C(C)C)O2` (stereo unspecified) the growth was -20.7% (active). Molecule `CC(=O)Nc1ccc(O)c(C)c1` has a growth of 111%. In the case of `CC1CCC(C(C)C)C(NN)C1` (stereo unspecified), the growth is reported as 110%. `Cc1ccc(Nc2nc(N)c3ccccc3n2)cc1Cl` was tested, and the growth was 48%. Work on `O=C(C(=O)N1CCOCC1)c1cn(CCCn2cc(C(=O)C(=O)N3CCOCC3)c3ccccc32)c2ccccc12` yielded a growth of 109%. Work on `O=C(/C=C/c1ccc(Cl)cc1)c1ccc(-n2cc(CN3CCN(c4cc5c(cc4F)c(=O)c(C(=O)O)cn5C4CC4)CC3)nn2)cc1` yielded a growth of 74.4%. For `CCC[CH2][Sn]1([CH2]CCC)[O]C2C(CO)OC(n3ccc(N)nc3=O)C2[O]1` (stereo unspecified), the growth was -82.9% (active). For `Cc1ccc(F)cc1NC(=O)c1cc(Cl)ccc1Nc1ccccc1`, the growth was 61.8%. For `COc1cc2c(cc1OC)C(Sc1ccc(SC)cc1)c1c(nc(N)c(C#N)c1N)O2` (stereo unspecified), the growth was -47.1% (active). `Cc1c2c(cc[n+]1Cc1ccccc1)c1ccc(OCC3CCCCC3)cc1n2CC1CCCCC1` was tested, and the growth was -86.6% (active). `COc1ccc(-c2cc(-c3ccc(Cl)cc3)nc3nc(N)nn23)cc1` showed a growth of 78.5%. Work on `O=C(/C=C/c1cccc(Cl)c1)OCc1ccc2cc1OCC#C/C=C\C#CCO2` yielded a growth of 79.2%. For `NC(=O)c1c(NC(=O)c2cccc(C(F)(F)F)c2)sc2c1CCC(=O)C2`, the growth was -38.1% (active). For `C=C1CC[C@H](C(C)C)[C@@H]2[C@H]1[C@H]1CC(=C)[C@@H](O)CC[C@@](C)(O)[C@@H]2O1`, the growth was 89%. For `NC(=O)[C@@H]1Cc2ccccc2CN1C(=O)c1ccc2c(c1)Cc1ccccc1-2`, the growth was 71.4%. With `Nc1c2ccccc2nc2ccccc12` (tested in a mixture with another compound) the growth was -18.6% (active). In the case of `CCCOC(=O)n1cccc1`, the growth is reported as 106%. `CC(C)(C)c1cc(C(=O)Nc2cc3ccccc3cc2C(=O)NCCN)cc(C(C)(C)C)c1` was tested, and the growth was -87.6% (active).

— PubChem BioAssay (NCI)
